The panel holds about 83,000 compounds, 20% with a hit somewhere; the sample as a whole holds those more often.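 Assay: single dose, 48 h. Readout: percent growth (0 = no net growth; negative = cell death). Active: <10.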 Active and inactive are the calls of the source.
Legend:
Test in all cases: NCI-60 one-dose screen, 48 h (100 = growth as untreated, 0 = no growth, -100 = all killed)
SK-MEL-2 melanoma = conditions: 10 µM
EKVX NSCLC = conditions: 10 µM
SN12C renal = conditions: 10 µM
UO-31 renal = conditions: 10 µM
TK-10 renal = conditions: 10 µM unless noted
ACHN renal = conditions: 10 µM
CAKI-1 renal = conditions: 10 µM
CCRF-CEM leukemia = conditions: 10 µM
MOLT-4 leukemia = conditions: 10 µM
SR leukemia = conditions: 10 µM
RPMI-8226 leukemia = conditions: 10 µM
OVCAR-5 ovarian = conditions: 10 µM
OVCAR-4 ovarian = conditions: 10 µM
SK-OV-3 ovarian = conditions: 10 µM
IGROV1 ovarian = conditions: 10 µM
OVCAR-3 ovarian = conditions: 10 µM
HS 578T breast = conditions: 10 µM
NCI/ADR-RES ovarian = conditions: 10 µM
OVCAR-8 ovarian = conditions: 10 µM
A498 renal = conditions: 10 µM

Measured: growth

CC(C)OC(=O)c1cc(NC(=S)OC(C)C)ccc1Cl
inactive: SK-MEL-2 melanoma 96.4% | EKVX NSCLC 85.8% | SN12C renal 93% | UO-31 renal 80.2% | TK-10 renal 86.1% | ACHN renal 98.7% | CAKI-1 renal 53.6% | CCRF-CEM leukemia 88.8% | MOLT-4 leukemia 75.7% | SR leukemia 70.2% | RPMI-8226 leukemia 83.3% | OVCAR-5 ovarian 67.2% | OVCAR-4 ovarian 99.1% | SK-OV-3 ovarian 95.1% | IGROV1 ovarian 89.9% | OVCAR-3 ovarian 93.9% | NCI/ADR-RES ovarian 25.8%
active: HS 578T breast -29%

COc1cc(C(N)=O)cc(OC)c1OC
inactive: SK-MEL-2 melanoma 114% | EKVX NSCLC 102% | SN12C renal 96.1% | UO-31 renal 82.5% | TK-10 renal 111% | ACHN renal 105% | CAKI-1 renal 91% | CCRF-CEM leukemia 103% | MOLT-4 leukemia 84.5% | SR leukemia 93.3% | RPMI-8226 leukemia 106% | OVCAR-8 ovarian 98.1% | OVCAR-5 ovarian 98.1% | OVCAR-4 ovarian 110% | SK-OV-3 ovarian 111% | IGROV1 ovarian 108% | OVCAR-3 ovarian 117% | HS 578T breast 106% | NCI/ADR-RES ovarian 101%

CC1(C)N=C(N)N=C(N)N1c1ccc(Cl)cc1
inactive: SK-MEL-2 melanoma 71% | EKVX NSCLC 48.4% | SN12C renal 41.4% | UO-31 renal 85.9% | TK-10 renal 69.7% | ACHN renal 67.4% | CAKI-1 renal 99.9% | A498 renal 120% | MOLT-4 leukemia 53.6% | SR leukemia 52.7% | OVCAR-8 ovarian 30.8% | OVCAR-4 ovarian 55% | SK-OV-3 ovarian 61% | IGROV1 ovarian 35.9% | OVCAR-3 ovarian 69.9%

N#CC1(Nc2ccc3c4c(cccc24)CC3)CCCCC1
inactive: SK-MEL-2 melanoma 90.3% | EKVX NSCLC 102% | SN12C renal 92.7% | UO-31 renal 55.6% | TK-10 renal 102% | ACHN renal 101% | CAKI-1 renal 74.8% | CCRF-CEM leukemia 59% | MOLT-4 leukemia 70.1% | SR leukemia 75.4% | RPMI-8226 leukemia 77% | OVCAR-8 ovarian 99.6% | IGROV1 ovarian 88.3% | OVCAR-3 ovarian 111% | HS 578T breast 97.2% | NCI/ADR-RES ovarian 103%

NC(N)=Nc1cc2ccccc2c2ccccc12
inactive: SK-MEL-2 melanoma 108% | EKVX NSCLC 83.9% | SN12C renal 80.5% | UO-31 renal 57% | TK-10 renal 105% | ACHN renal 72.3% | A498 renal 59.3% | CCRF-CEM leukemia 40.5% | MOLT-4 leukemia 41.6% | SR leukemia 44.3% | RPMI-8226 leukemia 33.5% | OVCAR-8 ovarian 45.9% | OVCAR-5 ovarian 95.8% | OVCAR-4 ovarian 74.4% | SK-OV-3 ovarian 80.2% | IGROV1 ovarian 65.2% | OVCAR-3 ovarian 73.1% | HS 578T breast 96.4% | NCI/ADR-RES ovarian 95.1%

O=c1[nH]cc(Cl)cc1O
inactive: SK-MEL-2 melanoma 89% | EKVX NSCLC 82.2% | SN12C renal 95% | UO-31 renal 62.4% | TK-10 renal 89.4% | ACHN renal 62.2% | CAKI-1 renal 85.9% | CCRF-CEM leukemia 49% | MOLT-4 leukemia 92.1% | SR leukemia 76.2% | RPMI-8226 leukemia 69.9% | OVCAR-8 ovarian 91% | OVCAR-5 ovarian 106% | OVCAR-4 ovarian 101% | SK-OV-3 ovarian 101% | IGROV1 ovarian 91% | OVCAR-3 ovarian 88.3% | HS 578T breast 91%

CCOC(=O)c1ccc(Nc2sc(C(=O)c3cccc([N+](=O)[O-])c3)c(N)c2C#N)cc1
inactive: SK-MEL-2 melanoma 33% | EKVX NSCLC 62.1% | SN12C renal 52.9% | UO-31 renal 31.1% | TK-10 renal 74.1% | ACHN renal 41.3% | A498 renal 38.4% | MOLT-4 leukemia 23.6% | OVCAR-8 ovarian 35.7% | OVCAR-5 ovarian 38.1% | OVCAR-4 ovarian 33.1% | SK-OV-3 ovarian 27.6% | HS 578T breast 15.5% | NCI/ADR-RES ovarian 26.8%
active: CCRF-CEM leukemia 5.1% | SR leukemia -28.3% | RPMI-8226 leukemia -3.9% | IGROV1 ovarian -6.69% | OVCAR-3 ovarian -44.8%

COc1cc2c(cc1O)CC[C@@H]1C2CC[C@@]2(C)C1CC[C@@H]2O (stereo partly drawn)
inactive: SK-MEL-2 melanoma 71.1% | EKVX NSCLC 37.9% | SN12C renal 53.2% | UO-31 renal 41.8% | TK-10 renal 63% | ACHN renal 61.9% | CAKI-1 renal 33.7% | MOLT-4 leukemia 31.8% | SR leukemia 15.1% | OVCAR-4 ovarian 65.2% | SK-OV-3 ovarian 24.1% | IGROV1 ovarian 25.3%
active: CCRF-CEM leukemia 8.85% | RPMI-8226 leukemia 0% | OVCAR-5 ovarian -41.5% | OVCAR-3 ovarian 4.72% | NCI/ADR-RES ovarian -70.7%

Oc1ccc(Cc2ccccc2)c2cccnc12
inactive: SK-MEL-2 melanoma 12.1% | EKVX NSCLC 28.3% | SN12C renal 20.5% | ACHN renal 11.5% | OVCAR-8 ovarian 15.5% | OVCAR-5 ovarian 37.2% | OVCAR-4 ovarian 23.1% | SK-OV-3 ovarian 19.9% | OVCAR-3 ovarian 28.9%
active: UO-31 renal -14.4% | TK-10 renal 9.22% | CAKI-1 renal -6.16% | CCRF-CEM leukemia 1.19% | MOLT-4 leukemia 3.7% | SR leukemia 5.04% | IGROV1 ovarian -4.71% | NCI/ADR-RES ovarian 0.0508%

Cc1ccc(/C(C#N)=C/c2ccc3c(c2)OCO3)cc1
inactive: SK-MEL-2 melanoma 43.3% | EKVX NSCLC 87.3% | SN12C renal 90.6% | UO-31 renal 64.3% | TK-10 renal 80.8% | ACHN renal 95.3% | CAKI-1 renal 53.6% | CCRF-CEM leukemia 65.8% | MOLT-4 leukemia 63.6% | SR leukemia 25.5% | RPMI-8226 leukemia 77% | OVCAR-8 ovarian 94% | OVCAR-5 ovarian 112% | SK-OV-3 ovarian 82.8% | IGROV1 ovarian 72.4% | OVCAR-3 ovarian 73.8% | HS 578T breast 83.8% | NCI/ADR-RES ovarian 44.5%

CC(=O)Nc1cccc(Cl)c1C
inactive: SK-MEL-2 melanoma 100% | EKVX NSCLC 101% | SN12C renal 99.7% | UO-31 renal 85.3% | TK-10 renal 95.5% | ACHN renal 106% | CAKI-1 renal 97.7% | A498 renal 93.3% | OVCAR-8 ovarian 96.5% | OVCAR-5 ovarian 103% | OVCAR-4 ovarian 109% | SK-OV-3 ovarian 101% | IGROV1 ovarian 102% | OVCAR-3 ovarian 102% | NCI/ADR-RES ovarian 104%

O=C1c2ccccc2C(=O)c2c1ccc(C(=O)O)c2[N+](=O)[O-]
inactive: SK-MEL-2 melanoma 119% | EKVX NSCLC 109% | SN12C renal 101% | UO-31 renal 85.1% | TK-10 renal 109% | ACHN renal 98.8% | CAKI-1 renal 98.8% | A498 renal 84% | MOLT-4 leukemia 93.5% | SR leukemia 76.1% | OVCAR-8 ovarian 100% | OVCAR-5 ovarian 102% | SK-OV-3 ovarian 108% | IGROV1 ovarian 105% | OVCAR-3 ovarian 115% | HS 578T breast 82.5% | NCI/ADR-RES ovarian 103%

Cc1ccc(O)c(C(=O)c2ccccc2)c1
inactive: SK-MEL-2 melanoma 107% | EKVX NSCLC 103% | SN12C renal 100% | UO-31 renal 97.2% | TK-10 renal 111% | ACHN renal 104% | A498 renal 78.7% | CCRF-CEM leukemia 55.8% | MOLT-4 leukemia 112% | SR leukemia 113% | RPMI-8226 leukemia 113% | OVCAR-8 ovarian 111% | OVCAR-5 ovarian 96.3% | OVCAR-4 ovarian 110% | SK-OV-3 ovarian 119% | IGROV1 ovarian 113% | OVCAR-3 ovarian 104% | HS 578T breast 108% | NCI/ADR-RES ovarian 105%

N#CCCN(CCCN1CCOCC1)CN1C(=O)c2ccccc2C1=O
inactive: SK-MEL-2 melanoma 118% | EKVX NSCLC 107% | SN12C renal 108% | UO-31 renal 77.2% | TK-10 renal 103% | ACHN renal 113% | CAKI-1 renal 98.6% | CCRF-CEM leukemia 106% | MOLT-4 leukemia 90.9% | SR leukemia 71.8% | RPMI-8226 leukemia 108% | OVCAR-8 ovarian 111% | OVCAR-5 ovarian 106% | IGROV1 ovarian 102% | OVCAR-3 ovarian 120% | HS 578T breast 113% | NCI/ADR-RES ovarian 109%

CCc1ccc(/C(C#N)=C/C=C/c2ccccc2)cc1
active: SK-MEL-2 melanoma -12.2% | CCRF-CEM leukemia -5.51% | SR leukemia 3.53% | RPMI-8226 leukemia 3.92% | OVCAR-3 ovarian -11.2% | NCI/ADR-RES ovarian 8.57%
inactive: EKVX NSCLC 52.3% | SN12C renal 53.2% | UO-31 renal 42.9% | TK-10 renal 16.9% | ACHN renal 58.3% | CAKI-1 renal 53.7% | MOLT-4 leukemia 20.7% | OVCAR-8 ovarian 34.3% | OVCAR-5 ovarian 77.7% | IGROV1 ovarian 35.9% | HS 578T breast 39.7%

COc1ccc(C)cc1OC
inactive: SK-MEL-2 melanoma 112% | EKVX NSCLC 108% | SN12C renal 99.3% | UO-31 renal 89.8% | TK-10 renal 104% | ACHN renal 115% | CAKI-1 renal 101% | A498 renal 94.5% | SR leukemia 99% | OVCAR-8 ovarian 102% | OVCAR-5 ovarian 114% | OVCAR-4 ovarian 104% | SK-OV-3 ovarian 108% | IGROV1 ovarian 99.8% | OVCAR-3 ovarian 102% | HS 578T breast 114% | NCI/ADR-RES ovarian 101%

CN(C)c1ccc2oc(=O)c3ccccc3c2c1
inactive: SK-MEL-2 melanoma 106% | EKVX NSCLC 50.4% | SN12C renal 89.2% | UO-31 renal 81% | TK-10 renal 107% | ACHN renal 103% | CAKI-1 renal 98.4% | CCRF-CEM leukemia 110% | MOLT-4 leukemia 131% | RPMI-8226 leukemia 74.1% | OVCAR-8 ovarian 104% | OVCAR-4 ovarian 69.2% | SK-OV-3 ovarian 101% | IGROV1 ovarian 95.3% | OVCAR-3 ovarian 103% | NCI/ADR-RES ovarian 94.9%

Cc1cc(N)ccc1-c1ccc(N)cc1C
inactive: SK-MEL-2 melanoma 86.3% | EKVX NSCLC 106% | SN12C renal 98.5% | UO-31 renal 77.1% | TK-10 renal 111% | ACHN renal 99.1% | A498 renal 97.1% | CCRF-CEM leukemia 105% | MOLT-4 leukemia 103% | SR leukemia 95.2% | RPMI-8226 leukemia 108% | OVCAR-8 ovarian 90.7% | OVCAR-5 ovarian 98.4% | OVCAR-4 ovarian 108% | SK-OV-3 ovarian 96.4% | IGROV1 ovarian 104% | OVCAR-3 ovarian 99.8% | HS 578T breast 90.4% | NCI/ADR-RES ovarian 92.5%
